Data published in paper PMC5540273 (PLoS ONE, 2017).

The compounds below were run on PIK3CG. Details: concentration: 1 μM, replicates: in singlicate; n = 1.
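Further: KINOMEscan kinase panel screen.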

Structure (SMILES)	%Inh [%]
c1ccc(Oc2ccc(Nc3ccnc4cc(-c5ccc(CN6CCCCC6)o5)ccc34)cc2)nc1 [GW567143]	0
CN(c1ccc(F)c(NC(=O)c2cccc(OC(C)(C)C#N)c2Cl)c1)c1ccc2nc(NC(=O)C3CC3)sc2n1	5
CCOc1nccc(-c2c(-c3ccc(F)cc3)ncn2C2CCNCC2)n1 [SB-249175]	45
CN(C)CCNS(=O)(=O)c1ccc(-c2ccnc3[nH]ccc23)cc1 [GSK977620]	8
CC(C)(C)c1ccc(C(=O)Nc2cn3cc(-n4ccnc4)ccc3n2)cc1	4
Cn1cc(-c2ccc3c(c2)CCN3C(=O)Cc2cc(F)cc(F)c2F)c2c(N)ncnc21 [GSK2634140]	7
O=C(Nc1n[nH]c2nc(-c3ccccc3)ccc12)C1CC1 [SB-708999]	5
O=C(Nc1n[nH]c2nc(-c3cccc(O)c3)ccc12)C1CC1 [SB-711805]	17
CN(C)CCOc1ccc(-c2cc(-c3ccc(Cl)c(O)c3)c(-c3ccncc3)[nH]2)cc1.Cl.Cl [SB-684387]	13
Cc1cc(-c2c(-c3ccc(F)cc3)ncn2CCCN2CCOCC2)nc(N)n1 [SB-222517]	36
CC(C)NCC(Cc1ccccc1)NC(=O)c1cc(Br)c(-c2ccnc3[nH]ccc23)s1.Cl.Cl (stereo not shown) [GSK1383281]	0
CNc1nccc(-c2ccc3c(N)n[nH]c3c2)n1 [GSK2206003]	17
O=C(Nc1n[nH]c2nc(-c3ccccc3O)ccc12)C1CC1 [SB-711880]	17
